These results are taken from PubChem BioAssay (EPA / NIEHS).

What is called AC50 is the concentration at which the activity in the assay is half-maximal.

Records with an inconclusive call do not appear. Active and inactive are the calls of the source. Rule for the calls: active = hit-call score of the fitted dose curve at least 0.9, where 1 is the maximum; inconclusive = response in the unintended direction; inactive = score below 0.9.

In the test the target is Nuclear receptor subfamily 1 group I member 3 (Homo sapiens) (UniProt Q14994). Briefly: ATG_CAR_TRANS: Attagene TRANS-FACTORIAL HepG2 Assay for human Constitutive Androstane Receptor (CAR) (AID 2282969).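 Note: activators raise reporter mRNA above DMSO so AC50 marks induction.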 Conditions: HepG2 Attagene TRANS-FACTORIAL CAR reporter. On the procedure: ATG_TRANS is a cell-based, multiplexed-readout assay that uses HepG2, a human liver cell line, with measurements taken at 24 hours after chemical dosing in a 24-well plate.ATG_CAR_TRANS is one of 30 assay component(s) measured or calculated from the ATG_TRANS assay. It is designed to make measurements of mRNA induction, a form of inducible reporter, as detected with fluorescence intensity signals by Reverse transcription polymerase chain reaction (RT-PCR) and Capillary electrophoresis technology.Data from the assay component ATG_CAR_TRANS was analyzed into 1 assay endpoint. This assay endpoint, ATG_CAR_TRANS, was analyzed in the positive analysis fitting direction relative to DMSO as the negative control and baseline of activity. Using a type of inducible reporter, measures of mRNA for gain-of-signal activity can be used to understand the reporter gene at the transcription factor-level as they relate to the gene NR1I3. Furthermore, this assay endpoint can be referred to as a primary readout, because this assay has produced multiple assay endpoints where this one serves a reporter gene function. To generalize the intended target to other relatable targets, this assay endpoint is annotated to the nuclear receptor intended target family, where the subfamily is non-steroidal.
Chain of Nuclear receptor subfamily 1 group I member 3 (Homo sapiens) (Q14994 whole entry, looked up): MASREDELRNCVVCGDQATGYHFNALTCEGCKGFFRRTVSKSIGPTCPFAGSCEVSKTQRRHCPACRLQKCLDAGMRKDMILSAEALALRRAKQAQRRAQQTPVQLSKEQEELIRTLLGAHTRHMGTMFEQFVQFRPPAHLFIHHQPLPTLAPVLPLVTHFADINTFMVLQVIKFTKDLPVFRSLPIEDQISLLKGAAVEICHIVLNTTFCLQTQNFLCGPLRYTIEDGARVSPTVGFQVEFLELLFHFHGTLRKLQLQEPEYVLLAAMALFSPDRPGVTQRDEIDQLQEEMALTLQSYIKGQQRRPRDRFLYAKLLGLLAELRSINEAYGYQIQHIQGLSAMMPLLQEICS
Human liver HepG2 cells are transiently transfected with multiple reporter transcription units (MRTUs) in 6-well plates using FuGene 6 reagent (Roche; 3 ml FuGene/1 mg DNA). The MRTU constructs are regulated by a cis-regulating element (promoter). […] A major difference between the CIS and TRANS system is that in CIS activities of endogenous TFs are measured, whereas the TRANS assay evaluates changes in activities of exogenous, chimeric NR-Gal4 proteins. […] At the end of 24 hour incubation, total RNA was isolated using TriZol reagent (Invitrogen). The isolated RNA is then reverse-transcribed using oligo(dT) primer and Mo-MLV reverse transcriptase (Invitrogen) with DNAse I (Ambion) treatment for 30 min. The one-tenth of the produced cDNA was amplified by PCR using Taq DNA polymerase (Invitrogen) and two reporter sequence-specific primers. The PCR products were fluorescently labeled by primer extension with 6-arboxyfluorescein (6-FAM) 5'-labeled reporter sequence-specific primer (2 min at 95 C, 20 s at 68 C and 10 min at 72 C) and these products were digested with 5U of HpaI (New England Biolabs) for 2h at 37 C. The fragments were purified using Qiaquick PCR columns (Qiagen), analyzed on an ABI 3130xL genetic analyzer (Applied Biosystems) with peak positions identified by using a set of X-rhodamine (ROX)-labeled MapMarker1000 molecular weight standards (BioVentures). The raw capillary electrophoresis data was processed using Attagraph software (Attagene).
As for `CCn1c2ccccc2c2cc(N)ccc21`, the compound was classed as inactive. Consider `O=Nc1ccc(Nc2ccccc2)cc1`, for which the AC50 is 26.7 µM (active). Take `c1ccc2sc(SN(C3CCCCC3)C3CCCCC3)nc2c1`: the outcome was inactive. In the case of `O=[N+]([O-])c1cc(C(F)(F)F)ccc1Cl`, the compound was called inactive. In the case of `CCCCC(CC)COCCC#N` (stereo not given), the result was inactive. As for `CCCC(=O)OCCC(C)CCC=C(C)C` (stereo not given), the outcome was inactive. Still for that read-out and setting: under `CC1=CCC(O)(C(C)C)CC1` (stereo not given) stands “inactive”; under `CN(C)CCOCCN(C)C`, “inactive”.

Turning to `O=C(O)COCCN1CCN(C(c2ccccc2)c2ccc(Cl)cc2)CC1` (stereo not given), the compound was called inactive. `CCCCN`: the outcome was inactive. Consider `Nc1ccc(S(N)(=O)=O)cc1`, for which the call was inactive. Turning to `CC1(C)[C@H]2CC[C@]1(C)[C@H](O)C2`, the result was inactive. Same read-out and setting: under `CCCc1ccccc1O` stands “inactive”; under `CCCCCCCCCCC(CO)CCCCCCCC` (stereo not given), “inactive”. Still for that read-out and setting: under `C=CC(=O)OCC(O)COc1ccccc1` (stereo not given) stands “inactive”; under `CCC(=O)OCCC(C)CCC=C(C)C` (stereo not given), “inactive”. The same measure, in the same setting: the same measure for `CC(=O)Nc1ccc(C)cc1C`: “inactive”. `c1ccc2c(c1)c1cccc3ccc4cccc2c4c31`: the compound was classed as inactive.

In the case of `OCCOc1cccc(OCCO)c1`, the compound was called inactive. `Clc1nc(C(Cl)(Cl)Cl)c(Cl)c(Cl)c1Cl`: the compound was called inactive. Same read-out and setting: under `CC(=O)OCCOC(C)=O` stands “inactive”; under `Clc1cccc(Cl)n1`, “inactive”. Turning to `CCC(O)CO` (stereo not given), the call was inactive. The same measure, in the same setting: under `CC(C)(C)c1n[nH]c(=S)n(N)c1=O` stands “inactive”; under `Cc1ccccc1C=O`, “inactive”. Still for that read-out and setting: under `CO[Si](CCCn1c(=O)n(CCC[Si](OC)(OC)OC)c(=O)n(CCC[Si](OC)(OC)OC)c1=O)(OC)OC` stands “inactive”; under `CC(=O)OCCC(C)CC(C)(C)C` (stereo not given), “inactive”. `CN(C)c1ccc(O)c2c1C[C@H]1C[C@H]3[C@H](N(C)C)C(=O)C(C(N)=O)=C(O)[C@@]3(O)C(=O)C1=C2O`: the outcome was inactive. Still for that read-out and setting: under `CC(C)(CO)[N+](=O)[O-]` stands “inactive”.

In the case of `CC(C)(C)NC(N)=O`, the outcome was inactive. As to `CC1CCC(C(C)(C)O)CC1` (stereo not given), the outcome was inactive. On the same count and under the same terms, the same measure for `COc1c(Cl)c(Cl)c(Cl)c(Cl)c1Cl`: “inactive”.

For the compound `O=C(O)c1cccc(C(F)(F)F)c1`, the call was inactive.

In the case of `CC(=O)Nc1ccccc1O`, the outcome was inactive.

`NC(=O)Nc1ccc(Cl)cc1`: the compound was called inactive. Still for that read-out and setting: under `COC(=O)Cc1cccc2ccccc12` stands “inactive”; under `CC1=CC(=O)NS(=O)(=O)O1`, “inactive”; under `C=CCOC(=O)CCC1CCCCC1`, “inactive”.

For the compound `CC(C)=CCCC(C)=CCCC(C)=CCO`, the compound was classed as inactive. Consider `O=C1O[C@@H]2[C@@H](O)[C@H](O)O[C@@H]2[C@H]1O`, for which the compound was called inactive.
